# According to PubChem BioAssay:
# Results filed as inconclusive are left out. Active and inactive are the calls of the source. Rule as the data show it, unless noted: active = inhibition above about 80%; inactive = the rest. Peptide text beside a SMILES is read from it.
# What was measured:
# [1] = molecular target: Huntingtin (Homo sapiens) (UniProt P42858); assay: inhibitors of mutant Htt aggregation in vitro, dose response, QA1 (AID 1584); conditions: in vitro mutant huntingtin aggregation assay; confirmation test; at 10 µM; stronger effect = lower value
# Huntingtin (Homo sapiens), sequence (P42858 whole entry, looked up): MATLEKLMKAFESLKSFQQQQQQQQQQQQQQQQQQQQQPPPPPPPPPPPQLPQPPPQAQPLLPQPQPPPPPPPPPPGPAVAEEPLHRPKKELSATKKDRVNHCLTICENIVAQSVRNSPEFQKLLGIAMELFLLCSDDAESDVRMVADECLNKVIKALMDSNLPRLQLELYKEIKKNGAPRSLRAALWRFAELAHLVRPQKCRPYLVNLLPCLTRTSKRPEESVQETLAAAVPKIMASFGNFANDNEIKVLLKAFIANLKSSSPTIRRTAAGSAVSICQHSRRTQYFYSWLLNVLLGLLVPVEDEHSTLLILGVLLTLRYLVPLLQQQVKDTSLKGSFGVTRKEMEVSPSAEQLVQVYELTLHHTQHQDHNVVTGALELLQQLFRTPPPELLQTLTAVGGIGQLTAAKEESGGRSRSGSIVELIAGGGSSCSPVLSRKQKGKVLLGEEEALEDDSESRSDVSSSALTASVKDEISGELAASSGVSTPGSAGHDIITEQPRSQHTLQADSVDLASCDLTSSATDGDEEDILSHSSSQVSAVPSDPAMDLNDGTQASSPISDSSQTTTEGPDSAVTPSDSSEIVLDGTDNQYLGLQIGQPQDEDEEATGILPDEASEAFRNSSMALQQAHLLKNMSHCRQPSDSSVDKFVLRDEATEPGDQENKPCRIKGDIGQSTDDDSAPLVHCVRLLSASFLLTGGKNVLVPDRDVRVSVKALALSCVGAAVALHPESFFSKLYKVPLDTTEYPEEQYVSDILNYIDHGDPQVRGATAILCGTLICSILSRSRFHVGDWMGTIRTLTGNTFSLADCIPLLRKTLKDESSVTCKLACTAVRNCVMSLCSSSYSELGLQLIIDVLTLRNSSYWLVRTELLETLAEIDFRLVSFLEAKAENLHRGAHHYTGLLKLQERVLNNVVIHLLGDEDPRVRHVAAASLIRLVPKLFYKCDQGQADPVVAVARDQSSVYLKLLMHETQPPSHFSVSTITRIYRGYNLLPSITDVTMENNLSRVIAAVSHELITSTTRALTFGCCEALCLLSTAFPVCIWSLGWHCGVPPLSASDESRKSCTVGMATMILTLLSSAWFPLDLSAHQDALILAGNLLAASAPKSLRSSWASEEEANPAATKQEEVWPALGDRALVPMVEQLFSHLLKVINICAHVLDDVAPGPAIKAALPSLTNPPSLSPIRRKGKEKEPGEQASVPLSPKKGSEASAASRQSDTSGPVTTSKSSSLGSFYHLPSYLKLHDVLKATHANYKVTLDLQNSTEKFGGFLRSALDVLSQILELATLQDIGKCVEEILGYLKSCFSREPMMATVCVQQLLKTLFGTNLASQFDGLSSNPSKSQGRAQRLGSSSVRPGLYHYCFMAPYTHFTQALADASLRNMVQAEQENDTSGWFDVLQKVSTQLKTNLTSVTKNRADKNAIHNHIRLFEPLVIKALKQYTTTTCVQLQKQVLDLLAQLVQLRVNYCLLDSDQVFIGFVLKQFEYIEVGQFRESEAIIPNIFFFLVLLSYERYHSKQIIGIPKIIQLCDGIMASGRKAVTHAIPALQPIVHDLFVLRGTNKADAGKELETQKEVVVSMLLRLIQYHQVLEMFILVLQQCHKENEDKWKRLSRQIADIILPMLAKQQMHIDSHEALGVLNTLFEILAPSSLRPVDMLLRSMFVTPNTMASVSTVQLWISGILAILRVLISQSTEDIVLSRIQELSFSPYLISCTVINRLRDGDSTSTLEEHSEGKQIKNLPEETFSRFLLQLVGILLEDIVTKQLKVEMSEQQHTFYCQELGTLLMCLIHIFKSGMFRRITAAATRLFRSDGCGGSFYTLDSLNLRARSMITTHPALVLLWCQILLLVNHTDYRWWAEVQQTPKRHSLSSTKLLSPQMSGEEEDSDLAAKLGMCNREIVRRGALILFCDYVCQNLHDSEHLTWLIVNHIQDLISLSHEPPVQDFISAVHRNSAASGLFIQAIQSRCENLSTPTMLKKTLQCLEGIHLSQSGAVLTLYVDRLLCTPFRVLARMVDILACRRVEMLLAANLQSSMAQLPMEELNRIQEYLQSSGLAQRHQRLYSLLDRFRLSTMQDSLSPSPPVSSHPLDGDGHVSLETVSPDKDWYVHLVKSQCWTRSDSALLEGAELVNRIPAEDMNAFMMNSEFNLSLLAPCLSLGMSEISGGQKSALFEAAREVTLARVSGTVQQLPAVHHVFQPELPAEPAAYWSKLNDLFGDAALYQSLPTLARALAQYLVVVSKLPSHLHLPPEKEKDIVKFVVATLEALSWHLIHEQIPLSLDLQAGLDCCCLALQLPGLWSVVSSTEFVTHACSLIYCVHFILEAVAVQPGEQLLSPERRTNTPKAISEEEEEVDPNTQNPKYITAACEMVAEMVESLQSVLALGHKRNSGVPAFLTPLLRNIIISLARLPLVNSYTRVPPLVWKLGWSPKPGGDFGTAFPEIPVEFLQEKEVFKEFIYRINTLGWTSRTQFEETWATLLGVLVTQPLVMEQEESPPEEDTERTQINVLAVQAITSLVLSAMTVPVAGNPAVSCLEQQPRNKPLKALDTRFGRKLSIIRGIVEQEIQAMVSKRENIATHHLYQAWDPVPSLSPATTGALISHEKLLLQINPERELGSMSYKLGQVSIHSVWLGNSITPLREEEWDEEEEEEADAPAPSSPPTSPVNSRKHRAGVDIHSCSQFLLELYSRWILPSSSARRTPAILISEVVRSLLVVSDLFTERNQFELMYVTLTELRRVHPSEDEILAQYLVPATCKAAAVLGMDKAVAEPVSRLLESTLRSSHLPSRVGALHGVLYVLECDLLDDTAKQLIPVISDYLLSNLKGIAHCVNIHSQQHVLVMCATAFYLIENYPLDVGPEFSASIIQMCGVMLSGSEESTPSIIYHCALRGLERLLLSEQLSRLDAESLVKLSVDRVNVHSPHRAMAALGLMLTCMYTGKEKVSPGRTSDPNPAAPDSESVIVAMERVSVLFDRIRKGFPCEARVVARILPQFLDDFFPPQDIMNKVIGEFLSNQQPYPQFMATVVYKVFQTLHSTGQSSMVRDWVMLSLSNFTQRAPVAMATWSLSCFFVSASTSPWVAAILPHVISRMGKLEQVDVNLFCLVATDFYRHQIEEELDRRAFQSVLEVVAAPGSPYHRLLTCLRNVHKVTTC
# [2] = JHH-DIPG-1 glioma cell viability, MIPE5.0 library, CellTiter-Glo luminescence, qHTS (AID 1347067; cut-off not given, nearly all actives have AC50 up to about 26 µM;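 also: cells exposed to compound for 48 hours before readout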); conditions: JHH-DIPG-1 glioma viability, CellTiter-Glo ATP luminescence
# [3] = system: Aerobactin synthetase IucA (Klebsiella pneumoniae); assay: IucA aerobactin synthetase inhibitors, biochemical, Tocris library, absorbance (AID 1345561; call rule not given here;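 also: 100% = enzyme without compound and 0% = no enzyme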); conditions: purified IucA enzyme assay, absorbance (OD) read-out; stronger effect = lower value;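 tested at 8 µM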
# [4] = inhibitors of Cryptococcus chitosan production, flow cytometry, Cibacron Brilliant Red staining (AID 1347148; call rule not given here;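 also: compound exposure lasted three days at 37 degrees C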); conditions: Cryptococcus neoformans chitosan, stronger effect = lower value; at 10 µM unless noted
# [5] = CRL2098 osteosarcoma cell growth inhibition, synergistic combos for chromothripsis tumors, BGB or cisplatin IC20 combos (AID 1671454); conditions: CRL2098 osteosarcoma cells, drug combinations, stronger effect = higher value;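 also: cells exposed for 96 h before readout; 0% = vehicle DMSO and 100% = killing by high DMSO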
# [6] = HD-MB03 medulloblastoma cell growth inhibition, synergistic combos for chromothripsis tumors, BGB or cisplatin IC20 combos (AID 1671455; in the data active = inhibition above about 83%;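 also: 0% = vehicle DMSO and 100% = high DMSO as cytotoxic control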); conditions: HD-MB03 medulloblastoma cells, stronger effect = higher value
# [7] = UWB1.289 ovarian carcinoma cell growth inhibition, synergistic combos for chromothripsis tumors, BGB or cisplatin combos (AID 1671456); conditions: UWB1.289 ovarian carcinoma cells, stronger effect = higher value;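 also: cells exposed to compound for four days; 0% = vehicle DMSO and 100% = killing by high DMSO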
# [8] = LFS_MB_2R medulloblastoma cell growth inhibition, synergistic combos for chromothripsis tumors, cisplatin combos (AID 1671457); conditions: LFS_MB_2R medulloblastoma cells, stronger effect = higher value;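 also: cells exposed to compound for four days before readout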
# [9] = UWB1.289_BRCA1 ovarian cancer growth, cell-based, BGB or cisplatin combinations (AID 1671459); conditions: UWB1.289 BRCA1 ovarian carcinoma, drug combinations, stronger effect = higher value
# [10] = human astrocyte viability loss, single and combined drugs, cytotoxicity control for chromothriptic childhood tumor combination screen, cell-based, BGB or cisplatin IC20 combos (AID 1671460); conditions: Human astrocytes, drug combinations, stronger effect = higher value;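 also: cells exposed to compounds for 96 hours before viability readout; 0% = vehicle and 100% = killing control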
# [11] = protection against mutant huntingtin cytotoxicity, PC12 cells, LDH release (AID 1610); conditions: PC12 mutant huntingtin toxicity, final LDH at 4 uM, stronger effect = lower value
# [12] = modifiers of HSF1 nuclear foci, imaging, Selleck Cancer Library (AID 1347162; in the data active = plate-normalised HSF1 focus index below about 0.46); conditions: human cells, at 10 µM; SSMD: measured here: HSF1 foci SSMD mean; cell count: measured here: cell number; plate-normalised HSF1 focus index: stronger effect = lower value
# [13] = protection of motor neurons from glutamate death, cell-based, TUNEL DNA degradation staining, MNGlu (AID 1594; call rule not given here); conditions: glutamate-induced death, at 1 µM, stronger effect = higher value
# [14] = enhancers of SMN2 over SMN1 splicing, cell-based, SMN2/SMN1 luciferase reporters (AID 1598; call rule not given here); conditions: SMN2 vs SMN1 luciferase splicing reporter cells, at 10 µM; SMN1 luciferase ratio: measured here: SMN1 luciferase reporter average; SMN2 luciferase ratio: measured here: SMN2 luciferase reporter average, stronger effect = higher value; SMN2/SMN1 luciferase ratio: stronger effect = higher value
# [15] = measured here: combination with BGB at IC20, at 0.5 µM
# [16] = measured here: combination with cisplatin at IC20, at 0.5 µM
# [17] = measured here: combo with BGB at IC20, at 0.5 µM
# [18] = measured here: combo with cisplatin at IC20, at 0.5 µM
# [19] = measured here: inhibition with BGB combination, at 0.05 µM
# [20] = measured here: inhibition with cisplatin combination, at 0.05 µM
# [21] = measured here: combination with cisplatin, at 0.5 µM
# [22] = measured here: combination with cisplatin, at 5 µM
# [23] = BGB combination, concentration series, at 5 µM
# [24] = cisplatin combination, concentration series, at 5 µM
# [25] = measured here: combo with BGB IC20, at 0.5 µM
# [26] = measured here: combo with cisplatin IC20, at 0.5 µM
structure (smiles),measurement,setting,value
O=c1c(O)c(-c2ccc(O)cc2O)oc2cc(O)cc(O)c12,aggregation ratio,[1],0.704
same,outcome,[2],inactive
O=C1C[C@@H](c2ccc(O)cc2)Oc2cc(O)cc(O)c21,outcome,[2],inactive
C1CCc2nnnn2CC1,remaining activity,[3],117% (inactive)
O=C(/C=C/C=C/c1ccc2c(c1)OCO2)N1CCCCC1,outcome,[2],inactive
c1ccc2c(Cc3c[nH]c4ccccc34)c[nH]c2c1,fold fluorescence,[4],4.77 (inactive)
COc1ccc2cc1Oc1ccc(cc1)C[C@H]1c3cc(c(OC)cc3CCN1C)Oc1c(OC)c(OC)cc3c1[C@H](C2)N(C)CC3,fold fluorescence,[4],5.71 [at 80.3 µM] (inactive)
O=C(/C=C/c1ccc(O)c(O)c1)OCCc1ccccc1,remaining activity,[3],122% (inactive)
same,fold fluorescence,[4],6.87 [at 175.9 µM] (inactive)
CCCc1nn(C)c2c(=O)[nH]c(-c3cc(S(=O)(=O)N4CCN(C)CC4)ccc3OCC)nc12,outcome,[2],inactive
CC(=O)N[C@@H](CC(=O)O)C(=O)N[C@@H](CCC(=O)O)C(=O)O (Ac-Asp-Glu-OH),remaining activity,[3],82.4% (inactive)
O=c1c(O)c(-c2ccc(O)c(O)c2)oc2cc(O)ccc12,inhibition,[5]; at 0.5 µM,3.92% (inactive)
same,inhibition,[5]; [15],-8.68%
same,inhibition,[5]; [16],27.9%
same,inhibition,[6]; at 0.5 µM,-0.08% (inactive)
same,inhibition,[6]; [17],1.14%
same,inhibition,[6]; [18],-0.856%
same,inhibition,[7]; at 0.5 µM,3.05% (inactive)
same,inhibition,[7]; [19],1.82%
same,inhibition,[7]; [20],-4.79%
same,inhibition,[8]; at 0.5 µM,1.64% (inactive)
same,inhibition,[8]; [21],-4.17%
same,inhibition,[8]; [22],-0.986%
same,inhibition,[9]; [23],14.5%
same,inhibition,[9]; at 0.5 µM,1.05% (inactive)
same,inhibition,[9]; [24],19.6%
same,inhibition,[10]; at 0.5 µM,10.6% (inactive)
same,inhibition,[10]; [25],1.09%
same,inhibition,[10]; [26],26.6%
CCn1nc(C(=O)O)c(=O)c2cc3c(cc21)OCO3,inhibition,[5]; at 0.5 µM,-51.5% (inactive)
same,inhibition,[5]; [15],-50.7%
same,inhibition,[5]; [16],-58%
same,inhibition,[6]; at 0.5 µM,-4.61% (inactive)
same,inhibition,[6]; [17],-9.5%
same,inhibition,[6]; [18],-2.73%
same,inhibition,[7]; at 0.5 µM,-2.26% (inactive)
same,inhibition,[7]; [19],-31.4%
same,inhibition,[7]; [20],-13.5%
same,inhibition,[8]; at 0.5 µM,-9.44% (inactive)
same,inhibition,[8]; [21],-16.5%
same,inhibition,[8]; [22],-17.7%
same,inhibition,[9]; [23],14%
same,inhibition,[9]; at 0.5 µM,-2.39% (inactive)
same,inhibition,[9]; [24],6.77%
same,inhibition,[10]; at 0.5 µM,10.8% (inactive)
same,inhibition,[10]; [25],8.46%
same,inhibition,[10]; [26],10.9%
CC[C@H]1OC(=O)[C@H](C)[C@@H](O[C@H]2C[C@@](C)(OC)[C@@H](O)[C@H](C)O2)[C@H](C)[C@@H](O[C@@H]2O[C@H](C)C[C@H](N(C)C)[C@H]2O)[C@](C)(O)C[C@@H](C)C(=O)[C@H](C)[C@@H](O)[C@]1(C)O,outcome,[2],inactive
NC[C@H]1O[C@H](O[C@H]2[C@H](O)[C@@H](O[C@H]3O[C@H](CO)[C@@H](O)[C@H](N)[C@H]3O)[C@H](N)C[C@@H]2N)[C@H](N)C[C@@H]1O,outcome,[2],inactive
OCc1ccccc1O[C@@H]1O[C@H](CO)[C@@H](O)[C@H](O)[C@H]1O,outcome,[2],inactive
COc1ccc(-c2coc3cc(O)cc(O)c3c2=O)cc1,normalised LDH release,[11],1.03
O=C(CCc1ccc(O)cc1)c1c(O)cc(O)cc1O,outcome,[2],inactive
same,SSMD,[12],2.09
same,cell count,[12],7280
same,plate-normalised HSF1 focus index,[12],1.13 (inactive)
O=c1cc(-c2ccccc2)oc2cc(O)cc(O)c12,outcome,[2],inactive
NC(N)=NC(N)=Nc1ccccc1,remaining activity,[3],119% (inactive)
c1coc(CNc2ncnc3nc[nH]c23)c1,outcome,[2],inactive
Cc1cc(O)c2c(c1)C(=O)c1cccc(O)c1C2=O,outcome,[2],inactive
same,SSMD,[12],1.91
same,cell count,[12],7380
same,plate-normalised HSF1 focus index,[12],1.07 (inactive)
C=C1c2c(Cl)ccc(O)c2C(O)=C2C(=O)[C@]3(O)C(O)=C(C(N)=O)C(=O)[C@@H](N(C)C)[C@@H]3[C@@H](O)[C@H]12,aggregation ratio,[1],0.703
CN1CCc2c(c3ccccc3n2Cc2ccccc2)C1,protection,[13],49% (active)
same,normalised LDH release,[11],0.901
CN1CCc2cccc3c2C1Cc1ccc(O)c(O)c1-3 (stereo unspecified),normalised LDH release,[11],0.891
COc1c2ccoc2cc2oc(=O)ccc12,inhibition,[5]; at 0.5 µM,-46.9% (inactive)
same,inhibition,[5]; [15],-48%
same,inhibition,[5]; [16],-47.5%
same,inhibition,[6]; at 0.5 µM,-4.51% (inactive)
same,inhibition,[6]; [17],-4.11%
same,inhibition,[6]; [18],-2.34%
same,inhibition,[7]; at 0.5 µM,-2.25% (inactive)
same,inhibition,[7]; [19],-12.4%
same,inhibition,[7]; [20],-7.34%
same,inhibition,[8]; at 0.5 µM,-16.1% (inactive)
same,inhibition,[8]; [21],-10.7%
same,inhibition,[8]; [22],0.771%
same,inhibition,[9]; [23],5.68%
same,inhibition,[9]; at 0.5 µM,-4.34% (inactive)
same,inhibition,[9]; [24],13.5%
same,inhibition,[10]; at 0.5 µM,1.97% (inactive)
same,inhibition,[10]; [25],-6.42%
same,inhibition,[10]; [26],7.69%
NC(N)=NCCCCN=C(N)N,protection,[13],45% (active)
Cc1cc(/C=C/c2ccc3cc(N(C)C)ccc3[n+]2C)c(C)n1-c1ccccc1,aggregation ratio,[1],0.715
CC(C(=O)O)c1ccc(N2Cc3ccccc3C2=O)cc1 (stereo unspecified),SMN1 luciferase ratio,[14],0.71
same,SMN2/SMN1 luciferase ratio,[14],2.02 (active)
same,SMN2 luciferase ratio,[14],1.4
COc1cc2ccc(=O)oc2cc1O,normalised LDH release,[11],0.874
CC(C)Cn1c(=O)n(C)c(=O)c2[nH]cnc21,fold fluorescence,[4],4.08 [at 225 µM] (inactive)
